This note sets out measurements from PubChem BioAssay (NCI).

This is part of a sample that, as a whole, favours compounds with a hit. Of some 83,000 tested, about 20% had one in any assay.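 Assay: single dose, 48 h. Readout: percent growth (0 = no net growth; negative = cell death). Active: <10.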 The source made the active and inactive calls.

In the test the test system is UACC-62 melanoma. Briefly: NCI-60 one-dose screen, 48 h (100 = growth as untreated, 0 = no growth, -100 = all killed). To be noted: 10 µM unless noted. The procedure: Growth inhibition of the UACC-62 human tumor cell line is measured as a screen for anti-cancer activity. Cells are grown in 96 well plates and exposed to the test compound for 48 hours. Compounds are tested at a single concentration, which is 10^-5 M for most compounds. The reported endpoint is percent growth (GI% or GIPRCNT), where numbers from 0 - 100% represent growth inhibition, and numbers from -100% - 0 represent cell death. For example, a value of 40 represents 60% growth inhibition. A value of 0 means no net growth occurred over the course of the experiment. A value of -40 indicates 40% of cells at the beginning of the experiment died by the end of the experiment. A value of -100 means all cells are dead at the end of the experiment.
NCI-60 Human Tumor Cell Lines Screen was performed using the standard one-dose NCI protocol, which is described in more detail at https://dtp.cancer.gov/discovery_development/nci-60/default.htm.
Compounds with GIPRCNT values below 10 were considered active. Activity score was based on GIPRCNT using the following formula: […]
Score is 0 for GIPRCNT values of 100 or above, 50 for GIPRCNT values of 0, and 100 for GIPRCNT values of -100.
On to `CCOC(=O)c1c(NC(=O)c2ccc(OC)cc2)sc2c(CN(C)C)c(O)ccc12`, for which the growth is 95.7% (inactive). For the molecule `Oc1c(I)cc(-c2nc3ccccc3s2)cc1CN(Cc1ccccn1)Cc1ccccn1`, the growth is 10.5% (inactive). The figure for `Cn1c(=O)c2c(nc(NC3=NS(=O)(=O)c4ccccc43)n2Cc2ccccc2)n(C)c1=O` is 91.5% (inactive); for `C[Se]C(=O)CC1=C2C=C(F)C=CC2/C(=C\c2ccc(S(C)=O)cc2)C1C` (stereo not given) it is 30.9% (inactive); for `C=C(CO)[C@@H]1CC[C@]2(COC3CCCCO3)CC[C@]3(C)[C@H](CC[C@@H]4[C@@]5(C)C=C(C=O)C(=O)C(C)(C)[C@@H]5CC[C@]43C)[C@@H]12` (stereo not given in full) it is -76.7% (active).

With `O=C1/C(=C/c2ccccc2[N+](=O)[O-])COc2ccc(O)cc21`, the growth is 2.16% (active). `N#C/C(=C\c1ccc(-c2ccc(Cl)cc2)o1)c1ccc(Cl)cc1`: the growth was 78.7% (inactive). For the molecule `C=CC(=O)NCCOc1cccc(Nc2cc(NCCCNC(=O)C3CCC3)c(Br)cn2)c1`, the growth was -34.7% (active). On to `Fc1ccc(CNc2c3ccccc3nc3ccccc23)cc1`, for which the growth was 50.2% (inactive). The figure for `N#Cc1c(-c2ccccc2)c(C#N)c2c(C#N)c(N)nn2c1N` is 19.6% (inactive); for `Cn1c(/C=C/[N+](=O)[O-])cc2ccccc21` it is 42.2% (inactive).

On to `CCOc1ccc(NC(=O)c2cc(OC)c(OC)c(OC)c2)cc1`, for which the growth is 35.7% (inactive). As to `O=C(CSc1nnc2sc(Nc3cccc(Cl)c3)nn12)c1ccc(F)cc1`, the growth was 82.7% (inactive). For the molecule `CCNC(=O)Oc1ccc(/C(=C(/C)Cc2ccc(OC)cc2)c2ccc(OCCN3CCCCCC3)cc2)cc1`, the growth is 73.2% (inactive). The figure for `CC(C)[C@@]12C[C@@H](OC(=O)COC(=O)c3ccccc3)[C@@](C)(O1)[C@@H]1CC[C@@H](C)[C@H]1[C@@H]2OC(=O)/C=C/c1ccccc1` is 83.2% (inactive); for `COc1ccc2nc(Cl)c(/C=C/C(=O)c3ccc(NC(=O)CSc4nnc(-c5ccc(Cl)c(Cl)c5)n4-c4ccccc4)cc3)cc2c1` it is 86.2% (inactive); for `CC(C)c1ccc(C(=O)Nc2sc3cc(O)ccc3c2C#N)cc1` it is 18% (inactive). The figure for `CCN(CC)CCOc1nc2c3ccc(Cl)cc3nn2c2ccccc12` is 9.05% (active).

For `COc1cc(Nc2c3ccc(Cl)cc3nc3ccc(OC)cc23)c2ncccc2c1`, the growth was 36.4% (inactive). The figure for `CCN(CCO)CC(C)Nc1ccc([N+](=O)[O-])c2sc3ccccc3c(=O)c12` (stereo not given) is 29.8% (inactive). The figure for `COc1cc(N2C(=O)[C@H](c3ccccc3)C2c2ccc(SC)cc2)cc(OC)c1OC` (stereo not given in full) is 7.64% (active). The figure for `CSCCC(NC(=O)c1ccccc1)C(=O)N/N=C1\S/C(=C/c2ccc(Cl)cc2)C(=O)N1C` (stereo not given) is 91.1% (inactive); for `C=CC(C)(O)CC/C=C(\CO)C(=O)OC1C(C)OC(O[C@](C)(C=C)CC/C=C(\CO)C(=O)O[C@H]2C[C@@]3(C(=O)OC4OC(CO)C(O)C(O)C4OC4OC(C)C(OC5OC(CO)C(O)C5O)C(OC5OC(CO)C(O)C(O)C5O)C4O)C(CC2(C)C)C2=CCC4[C@@]5(C)CC[C@H](OC6OC(COC7OC(C)C(O)C(O)C7OC7OCC(O)C(O)C7O)C(O)C(O)C6NC(C)=O)C(C)(C)C5CC[C@@]4(C)[C@]2(C)C[C@H]3O)C(O)C1O` (stereo not given in full) it is -11% (active). On to `CCOC(=O)c1n[nH]n2c1nc(=O)c1cnn(C)c12`, for which the growth is 106% (inactive). In the case of `CCn1cc(C2=C(c3cn(C)c4ncccc34)C(=O)NC2=O)c2cccnc21` it was 70% (inactive); in that of `CCN(CC)c1ccc(/C=N/NC(=O)c2ccc(Nc3ccnc(C(F)(F)F)c3)cc2)c(O)c1`, 5.86% (active).

As to `C=C1C(=O)O[C@H]2[C@H]1CC/C(COC(=O)NCCCCCCCCNC(=O)OC/C1=C/CC[C@@]3(C)O[C@H]3[C@H]3OC(=O)C(=C)[C@@H]3CC1)=C\CC[C@@]1(C)O[C@@H]21`, the growth is -70.8% (active).

Regarding `FC(F)(F)c1[nH]ncc1-c1nc2c(N3CCCCC3)cc3[nH]ncc3c2c2c1CCCC2`, the growth was -49.9% (active). The figure for `CC/C=C\C/C=C/C=C1/C(=O)C=C[C@@H]1C/C=C\CCCC(=O)OC` is -6.19% (active); for `O=C1/C(=C/c2ccc(C(F)(F)F)cc2)COc2ccc(O)c(O)c21` it is 12.2% (inactive); for `O=c1oc2c(cnc3ccccc32)cc1-c1cccs1` it is 101% (inactive). The figure for `C/C(=C(\c1ccc(OCCN2CCCCCC2)cc1)c1ccc(OC(=O)Cc2ccccc2)cc1)c1ccc(Cl)cc1` is -5.48% (active); for `NC(=O)OCCn1cc(-c2nc(-c3c[nH]c4ncccc34)cs2)c2ccccc21` it is 32.9% (inactive); for `CN1CCN(C(=O)c2cc(-c3ccc4ncnc(N5CCc6cc(F)c(Cl)cc65)c4c3)cnc2N)CC1` it is -52.1% (active). In the case of `O=C1/C(=C/c2ccccc2)CN(C(=O)c2cccnc2)C/C1=C\c1ccccc1` it was -46.2% (active); in that of `COc1ccc(-c2cc(-c3ccc(OC)cc3)nc(NCCCNc3ccnc4cc(Cl)ccc34)n2)cc1`, 91.8% (inactive). With `CN1CCN(Cc2ccc(NC(=O)c3cncc(C#Cc4cnn5ccccc45)c3)cc2C(F)(F)F)CC1`, the growth is 13.8% (inactive). For `O=C(CN1C(=O)NC2NC(=O)NC21)N/N=C/c1ccc(Cl)cc1Cl` (stereo not given), the growth is 99% (inactive). In the case of `Cc1nc2ccccc2c(/C=C/c2ccc(C(F)(F)F)cc2)c1C(=O)/C=C/c1ccccc1` it was -39.8% (active).

Turning to `Cc1cc(C)c(-c2c(O)c(Br)c(-c3c(C)cc(C)c(Br)c3C)c(O)c2Br)c(C)c1Br`, the growth is 14.8% (inactive).
